Drawing on PubChem BioAssay (NCI), this text covers growth for seven compounds.

Common to all, as to assay: NCI-60 one-dose screen, 48 h (100 = growth as untreated, 0 = no growth, -100 = all killed)
Common to all, as to conditions: 10 µM unless noted

Assay [1] deals with NCI-H23 lung.
Assay [2] relates to NCI-H226 lung.
In assay [3] the test system is NCI-H322M lung.
The test system of assay [4] is HOP-62 NSCLC.
The subject of assay [5] is NCI-H460 lung.
In assay [6] the test system is HOP-92 NSCLC.
Assay [7] relates to NCI-H522 lung.
For assay [8], the system named is A549/ATCC NSCLC.
For assay [9], the system named is 786-0 renal.
For assay [10], the system named is COLO 205 colon.
Assay [11] deals with DU-145 prostate.
Assay [12] has as its system K-562 leukemia.
Assay [13] deals with MALME-3M melanoma.
The test system of assay [14] is MDA-MB-231 breast.
Assay [15] concerns RXF 393 renal.
The subject of assay [16] is SF-268 CNS.
Assay [17] concerns SF-295 CNS.
The subject of assay [18] is SF-539 CNS.
The subject of assay [19] is UACC-257 melanoma.
Assay [20] concerns M14 melanoma.

About 83,000 compounds went through this panel and 20% of them were active in at least one assay; those are over-represented in the sample as a whole.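 Percent growth is the endpoint: 0 to 100 indicates growth inhibition (40 means 60% inhibition), 0 means no net growth, and negative values indicate cell death.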 Values without a mark were called inactive. The source made the active and inactive calls. How the source made its calls: active means growth percent below 10; inactive means the rest.

As to `O=C(/C=C/C12c3ccccc3C(c3ccccc31)C1C(=O)NC(=O)C12)c1ccccn1` (stereo not given), the growth in assay [1] is -8.66% (active); in [2], 48.5%; in assay [3], -4.26% (active); in assay [4], -22.7% (active); in [5], -18.5% (active); in assay [6], -12.4% (active). Further, the growth is 7.45% (active) in assay [7]; 6.07% (active) in [8]; 1.59% (active) in assay [9]; -50.5% (active) in assay [10]; 15.3% in assay [11]; 8.81% (active) in [12]. In addition, the growth in assay [13] was 19.1%; in assay [14], 16.4%; in assay [15], -46.3% (active); in [16], 24.1%; in assay [17] it was 16%; in assay [18] it was -7.59% (active). The growth in [19] was 33.8%; in [20] it was -15.4% (active).
With `Nc1ncnc2c1c(-c1ccc(Oc3ccccc3)cc1)nn2CC1SSCC1O` (stereo not given), the growth in assay [1] was 49%; in assay [2], 23.4%; in assay [3], 34.8%; in assay [4], 56.9%; in [5], 28%; in assay [6], 6.06% (active). Further, the growth in [7] is 37.8%; in assay [8], 42.3%; in [9], 63.8%; in assay [10] it was 35.2%; in assay [11], 49%; in [12], 11.2%. The growth in [13] was -34.8% (active); in [14], 47%; in assay [15], 17.7%; in assay [16], 48.8%; in assay [17] it was 73%; in assay [18] it was 41.2%. For the same compound, the growth in assay [19] is 46.6%; in [20], -73.5% (active).
As to `CCCCCCOC(=O)CC1=C(C)/C(=C/c2[nH]c(-c3ccc[nH]3)cc2OC)N=C1C`, the growth in assay [1] is -29.3% (active); in [2], -30.6% (active); in assay [3], 11.2%; in [4] it was -37.8% (active); in assay [5], -23% (active); in assay [6] it was -27.7% (active). Moreover, the growth in [7] is -49.5% (active); in assay [8], -6.96% (active); in assay [9], -51.8% (active); in assay [10], -82.9% (active); in assay [11], 5.68% (active); in assay [12] it was -33.6% (active). Also, the growth in assay [13] was -74% (active); in assay [14] it was -50.7% (active); in [15] it was -56.1% (active); in assay [16], -20.8% (active); in [17], -60.4% (active); in [18] it was -71.3% (active). Also, the growth is -63.9% (active) in assay [19] and -86.2% (active) in assay [20].
Take `Cc1cc(N2CCN(C)CC2)nc(NCc2cc(Nc3ccnc4cc(Cl)ccc34)ccc2F)n1`: the growth in assay [1] is 25.4%; in assay [2], 40.1%; in assay [3], 8.43% (active); in assay [4], -14.2% (active); in assay [5] it was -54.3% (active); in [6], 5.13% (active). The growth was -8.53% (active) in assay [7]; -17% (active) in assay [8]; -26.9% (active) in [9]; -61.6% (active) in [10]; 10.5% in assay [11]; 2.5% (active) in assay [12]. The growth in assay [13] was -76.6% (active); in assay [14], -56.5% (active); in assay [15], -70.9% (active); in assay [16], 8.21% (active); in assay [17], -70.1% (active); in [18] it was -83.4% (active). In addition, the growth in assay [19] was -73.5% (active); in assay [20], -65% (active).
Regarding `N/C(=N\c1nc2ccccc2s1)NC(=NC1CCCCC1)NC1CCCCC1`, the growth was 30.6% in [1]; 77.1% in [2]; 40.4% in assay [3]; 67.7% in assay [4]; -44.4% (active) in assay [5]; -1.22% (active) in [6]. In addition, the growth in assay [7] was 14%; in assay [8] it was 45.9%; in assay [9], 25.1%; in assay [10], -44.9% (active); in assay [11] it was 14.3%; in [12] it was 3.16% (active). Besides, the growth was -70% (active) in assay [13]; 21.1% in [14]; -46.9% (active) in assay [15]; 60% in assay [16]; -34.9% (active) in assay [17]; -44.7% (active) in [18]. In addition, the growth in assay [19] is -52.6% (active); in [20], -55.8% (active).
As to `COc1cc2c(c(OC)c1OC)C(=O)CC(c1cccc(NC(=O)c3ccccc3Br)c1)O2` (stereo not given), the growth in [1] is 98.4%; in [2] it was 84.8%; in assay [3], 96%; in assay [4], 97.4%; in assay [5], 90.4%; in [6], 65.2%. Besides, the growth in assay [7] was 66.7%; in [8] it was 88.1%; in assay [9], 103%; in assay [10] it was 116%; in [11], 97.1%; in assay [12] it was 70.2%. Besides, the growth in assay [13] was 105%; in assay [14] it was 98.6%; in assay [15], 99.4%; in assay [16], 90.5%; in [17], 92.5%; in [18], 96.5%. In addition, the growth in assay [19] was 90.1%; in assay [20], 97.8%.
In the case of `Cn1cc(C(=O)c2nc(-c3c[nH]c4ccc(Br)cc34)no2)c2cc(Br)ccc21`, the growth in assay [1] was 83%; in [2], 102%; in assay [3], 73.4%; in assay [4], 78.4%; in [5] it was 12.5%; in assay [6] it was 83.9%. Further, the growth in assay [7] was 84.2%; in assay [8], 32.1%; in assay [9], 99.4%; in assay [10], 93.3%; in assay [11] it was 3.08% (active); in assay [12] it was 37.7%. For the same compound, the growth is 43.7% in assay [13]; 45.9% in assay [14]; 96.4% in assay [15]; 55.9% in assay [16]; 88.4% in [17]; 88.7% in assay [18]. Further, the growth was 109% in assay [19] and 47% in [20].
